DUSP3 inh = DUSP3 (human) phosphatase inhibition | P51452 | recombinant VHR phosphatase, pNPP absorbance | inhibition, % at 13.3 µM | 290,000 compounds, 0.52% hits | AID 1654; in the data active = inhibition above about 50%
Target sequence (P51452 whole entry, looked up): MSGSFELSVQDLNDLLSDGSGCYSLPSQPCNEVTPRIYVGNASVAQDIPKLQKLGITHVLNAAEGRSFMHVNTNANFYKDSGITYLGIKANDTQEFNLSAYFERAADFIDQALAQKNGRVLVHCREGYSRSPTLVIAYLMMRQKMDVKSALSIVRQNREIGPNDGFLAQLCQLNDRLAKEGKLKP
RecA intein inh = Mtb RecA intein splicing inhibition | P9WHJ3 | cell-free RecA intein splicing, fluorescence | inhibition, % (concentration not given with the values) | 290,000 compounds, 0.75% hits | AID 2221; in the data active = inhibition above about 30%;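 also: 0% = vehicle wells and 100% = reference inhibitor control wells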
CCHFV vOTU inh = blocks the CCHF virus ovarian tumor domain protease; CCHFV vOTU protease, Pep-AMC fluorescence; 370,000 compounds, 0.55% hits; inhibition, % at 11.5 µM; in the data active = inhibition above about 30%; also: 0% = vehicle wells with enzyme and 100% = no enzyme wells
SARS 3CLpro inh = SARS-CoV 3CLpro protease inhibition. 290,000 compounds, 0.14% hits. P0C6X7. recombinant SARS-CoV 3CLpro, quenched FRET peptide cleavage. inhibition, % at 6 µM; in the data active = inhibition above about 12%
* hit, by the source's call; . = not tested or not shown. An excerpt weighted towards active compounds, which were near 1.5% of everything screened.

SMILES	DUSP3 inh	RecA intein inh	CCHFV vOTU inh	SARS 3CLpro inh
CCCN(C(=O)c1cccc(-n2cccc2)c1)c1c(N)n(Cc2ccccc2)c(=O)[nH]c1=O	.	0.0	9.6	.
CCN(CC)C(=O)c1sc(NC(=O)Cc2cccs2)c(C#N)c1C	-2.3	6.4	-2.4	-4.0
Cc1ccc(-c2c(C(=O)N/N=C/c3sccc3C)nnn2-c2nonc2N)cc1	9.7	0.0	15.4	-2.0
CCCc1[nH]nc2c1C(c1ccc(OCCN3CCOCC3)c(OC)c1)C(C#N)=C(N)O2 (stereo not given)	4.4	31.6*	9.3	1.0
O=C(NCc1cccc(C(F)(F)F)c1)c1c[nH]c(=O)s1	.	.	3.5	.
O=C(CSc1cccc(C(F)(F)F)c1)NC(=O)c1ccccc1	50.8*	0.2	12.0	-0.7
CN1C(N)=NC(=O)/C1=C\c1ccc(Br)cc1	23.3	4.1	5.0	-2.3
COc1ccc(-c2cn3cc(C)ccc3n2)cc1Br	10.4	-1.7	-7.5	0.7
CCCCc1ccc(N2C(=O)[C@@H]3C(CC(N)=O)NC4(C(=O)Nc5ccc(F)cc54)[C@@H]3C2=O)cc1 (stereo not given in full)	51.2*	1.1	5.4	-1.8
CCC(C(=O)Nc1ccc(C(=O)N2CCCC2)cc1)c1ccccc1 (stereo not given)	8.5	6.9	9.5	-0.3
O=[N+]([O-])c1ccc(NC(=S)N2CCCC2)cc1	50.7*	-1.8	-5.4	-8.1
O=c1[nH]c2ccccc2n1C1=CCNCC1	52.0*	-0.4	2.7	0.2
C[C@H]1C(c2ccccc2F)O[C@]2(C[C@H](O)c3ccccc3O2)C[C@@H]1O (stereo not given in full)	.	.	-2.1	.
COc1ccc(C(=O)C=CNNC(=O)c2ccc(Cl)cc2)cc1	58.3*	-0.3	14.2	-2.6
Cc1ccc(OCc2nn3c(C4CCCCC4)nnc3s2)cc1	.	.	16.0	.
N#CC1=C(N)C(C#N)(C#N)[C@H](c2ccncc2)[C@H]2CN(C(=O)OCc3ccccc3)CC=C12	53.8*	6.5	-18.5	-1.6
CC1CCCCC1NC(=O)NC(=O)CCl (stereo not given)	2.6	33.5*	4.7	7.5
CCC(CC)C1=NN2C(=N)/C(=C/c3ccc(OC(=O)c4ccco4)cc3)C(=O)N=C2S1	9.1	8.1	8.0	5.7
CNc1ncn(-c2c(C)cccc2C)c(=O)n1	.	.	12.2	.
Cc1cccc(OCC(=O)NNC(=O)c2cc(S(=O)(=O)N(C)C)ccc2N2CCCC2)c1	.	.	-2.8	.
CCC(C)(C)NC(=O)c1sccc1Oc1ccc(F)cc1[N+](=O)[O-]	51.2*	2.5	-3.3	-5.0
CCCc1[nH]nc2c1C(/C(C)=C/c1ccccc1)C(C#N)=C(N)O2 (stereo not given)	18.8	7.3	5.8	2.5
O=C(c1ccccc1)c1c[nH]c(C(=O)C(Cl)(Cl)Cl)c1	13.4	46.2*	23.5	1.9
CCCc1[nH]nc2c1C(c1ccc(O)c(OC)c1)C(C#N)=C(N)O2 (stereo not given)	14.0	79.1*	1.0	3.9
COc1cc(C(=O)NCC(c2ccccc2)N(C)C)ccc1OCc1c(C)noc1C (stereo not given)	.	.	-8.0	.
SMILES	DUSP3 inh	RecA intein inh	CCHFV vOTU inh	SARS 3CLpro inh
CC[n+]1c(/C=C2\C=C(C)CC(C)(C)C2)sc2ccccc21	13.6	46.6*	6.4	2.2
O=C(N=C1SC2CS(=O)(=O)CC2N1c1ccc(Cl)cc1)C1CCCO1 (stereo not given)	-5.0	4.9	7.2	-1.6
CCn1cc(CNC(=O)CSc2nc(-c3ccc(OC)c(OC)c3)cc(C(F)(F)F)n2)c(C)n1	51.3*	0.4	-11.0	1.3
Cc1cc(O)ccc1Nc1nc(-c2cccnc2)cs1	4.9	2.0	-9.6	-2.8
Cc1c(C#N)c(NC(=O)CCl)n(Cc2cccs2)c1C	20.2	65.2*	1.8	2.6
CCn1c(SCC(=O)NC2=NCCS2)nnc1C(C)NC(=O)c1ccc(Cl)cc1 (stereo not given)	6.4	1.1	9.7	1.3
O=C(c1cccs1)n1nc(-c2ccco2)nc1SCc1ccccc1	28.6	2.1	-0.7	6.4
CCOc1ccccc1NCc1cc(=O)oc2cc(C)c(O)cc12	55.4*	-5.0	-5.6	-0.5
Cc1ccc(S(=O)(=O)N(C)S(=O)(=O)c2ccc(C#N)cc2)cc1	52.9*	0.0	.	6.3
CN(CC(=O)N1CCCc2c1c(=O)oc1ccc(O)cc21)Cc1ccccc1	14.4	2.7	-0.7	-1.8
CCOC(=O)CSc1n[nH]c(NC(=O)c2cccc(C(F)(F)F)c2)n1	10.2	49.7*	-5.9	-0.7
CC(=O)NC(Cc1ccccc1)P(=O)(O)O (stereo not given)	.	.	2.4	.
CCOC(=O)CC1=NN(c2ccccc2)C(=O)/C1=C\c1ccc(N(C)C)cc1	9.6	14.3	-4.8	-0.3
O=C1C(=C(O)c2ccccc2)C(=O)c2ccccc21	8.1	0.1	-5.6	-3.2
O=[N+]([O-])c1cccc(OCc2cn3cccnc3n2)c1	52.7*	-4.5	4.1	2.3
